Test results published in PubChem BioAssay (NCI).
“And” between values parts separate entries of the source, which are not always exact repeats. Equal values may be shown once. Compounds without any hit were thinned out: in the full panel of roughly 83,000, 20% have a hit.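 Growth was measured after 48 h exposure to one concentration of compound in 96-well plates. Values under 10 count as active.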 The source made the active and inactive calls.

How the values were obtained:
Experiment in all cases: NCI-60 one-dose screen, 48 h (100 = growth as untreated, 0 = no growth, -100 = all killed)
Settings in all cases: 10 µM unless noted
SK-MEL-2 melanoma = test system: SK-MEL-2 melanoma
EKVX NSCLC = test system: EKVX NSCLC
SN12C renal = test system: SN12C renal
UO-31 renal = test system: UO-31 renal
ACHN renal = test system: ACHN renal
CAKI-1 renal = test system: CAKI-1 renal
A498 renal = test system: A498 renal
CCRF-CEM leukemia = test system: CCRF-CEM leukemia
MOLT-4 leukemia = test system: MOLT-4 leukemia
TK-10 renal = test system: TK-10 renal

Measured: growth

COc1ccccc1/C=C\C(=O)c1ccccc1
inactive: SK-MEL-2 melanoma 87.6% | EKVX NSCLC 85.2% | SN12C renal 76.8% | UO-31 renal 44.1% | ACHN renal 77% | CAKI-1 renal 83.2% | A498 renal 101% | CCRF-CEM leukemia 11% | MOLT-4 leukemia 58.1%

CNC(=O)N/N=C/c1ccc([N+](=O)[O-])o1
inactive: SK-MEL-2 melanoma 97.1% | EKVX NSCLC 107% | SN12C renal 90.7% | UO-31 renal 90.5% | TK-10 renal 111% | ACHN renal 106% | CAKI-1 renal 114% | CCRF-CEM leukemia 96.8% | MOLT-4 leukemia 82.7%

CNc1ccc2c(c1)c1ccccc1n2C
inactive: SK-MEL-2 melanoma 103% | EKVX NSCLC 106% | SN12C renal 102% | UO-31 renal 92.4% | TK-10 renal 97.9% | ACHN renal 114% | CAKI-1 renal 98.9% | CCRF-CEM leukemia 109% | MOLT-4 leukemia 88.1%

CN=C(N)N/N=C(\C)c1ccc2c(c1)Cc1cc(/C(C)=N/NC(N)=NC)ccc1-2
inactive: CAKI-1 renal 23.4%
active: SK-MEL-2 melanoma -60.6% | EKVX NSCLC 6.23% | SN12C renal -49.4% | UO-31 renal 6.24% | TK-10 renal -4.01% | ACHN renal -49.9% | CCRF-CEM leukemia -3.32% | MOLT-4 leukemia -10.8%

NC(=S)N/N=C\c1nccc2c(C(F)(F)C(F)(F)C(F)(F)F)cccc12
inactive: EKVX NSCLC 11.8% | SN12C renal 15.6% | TK-10 renal 11.9%
active: SK-MEL-2 melanoma 7.18% | UO-31 renal -31.9% | ACHN renal -0.888% | CAKI-1 renal -5.07% | CCRF-CEM leukemia -8.14% | MOLT-4 leukemia -30.9%

CC(C)(C)c1ccc(O)c(C2CCCCC2)c1
inactive: SK-MEL-2 melanoma 89% | EKVX NSCLC 115% | SN12C renal 97.5% | UO-31 renal 104% | ACHN renal 103% | CAKI-1 renal 116% | CCRF-CEM leukemia 47.9%
active: MOLT-4 leukemia -31.9%

CN(Cc1cnc2nc(N)nc(N)c2n1)c1ccc(C(=O)NC(CCC(=O)O)C(=O)O)cc1 (centres undefined)
active: UO-31 renal 9.25%
inactive: SK-MEL-2 melanoma 79.6% | EKVX NSCLC 70.9% | SN12C renal 26.9% | TK-10 renal 58.8% | ACHN renal 26.8% | CAKI-1 renal 22.2% | CCRF-CEM leukemia 28.8% | MOLT-4 leukemia 24.4%

O=C(O)c1ccc2c3c(ncnc13)-c1ccccc1C2=O
inactive: SK-MEL-2 melanoma 88.4% | EKVX NSCLC 103% | SN12C renal 48.7% | UO-31 renal 62.7% | TK-10 renal 120% | ACHN renal 73.8% | CAKI-1 renal 111% | CCRF-CEM leukemia 77.9% | MOLT-4 leukemia 96.3%

CC1SC(=S)N(c2ccc(Cl)cc2)C1=O (centres undefined)
inactive: SK-MEL-2 melanoma 98.2% | EKVX NSCLC 87.8% and 89.7% | SN12C renal 93% and 85.6% | UO-31 renal 78.9% and 73.9% | ACHN renal 86.8% and 73.4% | CAKI-1 renal 109% and 82.2% | A498 renal 143% and 122% | CCRF-CEM leukemia 113% and 94.8% | MOLT-4 leukemia 83.6% and 86.9%

CNc1ccc(N)cc1
inactive: SK-MEL-2 melanoma 120% | EKVX NSCLC 93.7% | SN12C renal 110% | UO-31 renal 98.2% | TK-10 renal 130% | ACHN renal 92.8% | CAKI-1 renal 91.4% | CCRF-CEM leukemia 87.6% | MOLT-4 leukemia 97.6%

N#CSCC(=O)c1ccc(Cl)cc1
inactive: SK-MEL-2 melanoma 80.8% | EKVX NSCLC 82.6% | SN12C renal 33.6% | UO-31 renal 28.3% | TK-10 renal 82.7% | ACHN renal 52% | CAKI-1 renal 31.8% | CCRF-CEM leukemia 52.5% | MOLT-4 leukemia 65.4%

N#Cc1ccc([N+](=O)[O-])o1
inactive: SK-MEL-2 melanoma 91% | EKVX NSCLC 105% | SN12C renal 106% | UO-31 renal 92.6% | TK-10 renal 108% | ACHN renal 104% | CAKI-1 renal 104% | CCRF-CEM leukemia 102% | MOLT-4 leukemia 99.5%

CCCCCCCCCCCCCCCCOP(=O)([O-])OCC[N+](C)(C)C
active: CCRF-CEM leukemia 1.24% | MOLT-4 leukemia -19.9%
inactive: SK-MEL-2 melanoma 56.8% | EKVX NSCLC 46.9% | SN12C renal 34.2% | UO-31 renal 19.3% | ACHN renal 36.4% | CAKI-1 renal 16.5%

CCC(CCCN(CC)CCc1ccccc1)OC(=O)c1cc(OC)c(OC)c(OC)c1 (centres undefined)
inactive: SK-MEL-2 melanoma 95.6% | EKVX NSCLC 83.8% | SN12C renal 90.2% | UO-31 renal 69.8% | ACHN renal 82.8% | CAKI-1 renal 89.7% | CCRF-CEM leukemia 98.6% | MOLT-4 leukemia 87.1%

O[C@H]1[C@H]2c3cc4c(cc3CN3CCC(=C[C@@H]1O)[C@H]23)OCO4
inactive: SK-MEL-2 melanoma 24.5% | EKVX NSCLC 37.2% | SN12C renal 18.8% | UO-31 renal 33% | CAKI-1 renal 28.1% | A498 renal 51.4% | CCRF-CEM leukemia 23.6%
active: ACHN renal 9.15% | MOLT-4 leukemia 8%

O=C1OCc2cccc3cccc1c23
inactive: SK-MEL-2 melanoma 123% | EKVX NSCLC 88.2% | SN12C renal 101% | UO-31 renal 77% | TK-10 renal 101% | ACHN renal 95.7% | CAKI-1 renal 102% | CCRF-CEM leukemia 94.5% | MOLT-4 leukemia 92.6%

CCC(CC)COC(=O)c1ccc(O)c(O)c1
inactive: SK-MEL-2 melanoma 85.6% | EKVX NSCLC 93.7% | UO-31 renal 26.3% | TK-10 renal 82.5% | ACHN renal 72.5% | CAKI-1 renal 40.6% | CCRF-CEM leukemia 15.2% | MOLT-4 leukemia 30.3%

C[N+](C)=c1ccc2nc3c(cc(NCCCNc4cc5oc6cc(=[N+](C)C)ccc-6nc5c5ccccc45)c4ccccc43)oc-2c1
inactive: SK-MEL-2 melanoma 90.4% | EKVX NSCLC 45.6% | UO-31 renal 45.1% | TK-10 renal 115% | ACHN renal 25.3% | CAKI-1 renal 53.8% | A498 renal 109% | CCRF-CEM leukemia 11.3%
active: MOLT-4 leukemia 5.25%

O=C1c2ccccc2C(=O)c2sc(Nc3cccc(Cl)c3)nc21
inactive: TK-10 renal 147% | CAKI-1 renal 70.4% | A498 renal 79.3%
active: SK-MEL-2 melanoma -16% | EKVX NSCLC 7.78% | UO-31 renal -5.49% | ACHN renal -52.8% | CCRF-CEM leukemia 8.52% | MOLT-4 leukemia -19.6%

Cc1cc2nc(CS)[nH]c2cc1C
active: MOLT-4 leukemia -39.5%
inactive: SK-MEL-2 melanoma 101% | EKVX NSCLC 84.8% | UO-31 renal 83.1% | ACHN renal 92% | CAKI-1 renal 43.9% | A498 renal 95.7% | CCRF-CEM leukemia 55%

CCCCCCC(C)c1ccccc1O (centres undefined) (tested in a mixture with another compound)
inactive: SK-MEL-2 melanoma 123% | EKVX NSCLC 110% | SN12C renal 106% | UO-31 renal 99.1% | ACHN renal 110% | CAKI-1 renal 90.1% | CCRF-CEM leukemia 99.1% | MOLT-4 leukemia 102%

Cc1ccnc2c1ccc1c(C)ccnc12
inactive: SK-MEL-2 melanoma 27.3% | EKVX NSCLC 22.2% | TK-10 renal 25.7% | ACHN renal 11.3% | CAKI-1 renal 16% | A498 renal 19.5% | CCRF-CEM leukemia 13.6%
active: UO-31 renal -4.12% | MOLT-4 leukemia 3.4%

S=C(N/N=C/c1ccccn1)Nc1ccccn1
inactive: EKVX NSCLC 41.4% | UO-31 renal 13% | ACHN renal 15.9% | CAKI-1 renal 13.2%
active: SK-MEL-2 melanoma -5.58% | CCRF-CEM leukemia -14.8% | MOLT-4 leukemia -27.6%

COc1ccc(N=N/N=c2\sc3cc(OC)ccc3n2C)cc1
inactive: SK-MEL-2 melanoma 83.8% | EKVX NSCLC 74.8% | UO-31 renal 82.7% | TK-10 renal 106% | ACHN renal 97.4% | CAKI-1 renal 96.8% | CCRF-CEM leukemia 93.5% | MOLT-4 leukemia 92.1%

CC1(C)CC([P+](c2ccccc2)(c2ccccc2)c2ccccc2)=NN1
active: SK-MEL-2 melanoma -19.2%
inactive: EKVX NSCLC 67.4% | UO-31 renal 67.8% | TK-10 renal 56.4% | ACHN renal 88.1% | CAKI-1 renal 90.1% | A498 renal 92% | CCRF-CEM leukemia 41.3% | MOLT-4 leukemia 21%

C=CCOc1ccc(N=NC(C#N)C#N)cc1
inactive: SK-MEL-2 melanoma 87.3% | EKVX NSCLC 92.6% | UO-31 renal 41.4% | ACHN renal 36% | CAKI-1 renal 25.6% | A498 renal 76% | CCRF-CEM leukemia 13.6% | MOLT-4 leukemia 19.5%

Oc1c(Cl)c2ccccc2c2ccccc12
inactive: SK-MEL-2 melanoma 96.9% | EKVX NSCLC 117% | UO-31 renal 91.8% | ACHN renal 100% | CAKI-1 renal 111% | A498 renal 122% | CCRF-CEM leukemia 112%

C1=C(c2ccccc2)C(c2ccc(OCCN3CCCCC3)cc2)Oc2ccccc21 (centres undefined)
inactive: SK-MEL-2 melanoma 77.3% | EKVX NSCLC 69.1% | UO-31 renal 56.7% | TK-10 renal 74.9% | ACHN renal 71.5% | CAKI-1 renal 30% | CCRF-CEM leukemia 37.5% | MOLT-4 leukemia 47.1%
